Results: PubChem BioAssay (Tox21)
Results filed as inconclusive are left out. A number with no mark means an inactive call. Calls of active or inactive are those of the source. Calls follow the shape of the dose curve; as a rule, active = well fitted activation curve with a large enough effect in the repeat runs; inconclusive = weak or mixed curves; inactive = flat fitted curve, though single readings scatter.
% is scaled to controls: 0 for no effect and ±100 for the full control effect; potency is read from the fitted curve at half-maximal effect.

Assay: A CellTox Green Cytotoxicity Assay to monitor cytotoxicity in HEK293 cells - 24 hour (AID 1224875); also: nearly all actives have a fitted effect of over 45% in size
Settings: CellTox Green fluorescence; series mostly up to 76.8 µM; activity change: at the top concentration
Description: National Center for Advancing Translational Sciences [NCATS]
NIH Chemical Genomics Center [NCGC]
U.S. Environmental Protection Agency [EPA]
National Institutes of Environmental Health Sciences [NIEHS]
National Toxicology Program [NTP]
Cell-based models are critical for drug discovery. Determining the natural cytotoxic effects resulting from test compounds is an essential research activity. A CellTox Green Cytotoxicity Assay to monitor cytotoxicity in real time of continues cell culture during 40 hours of the compound treatment was used to screen Tox21 10K library compounds in Hek293 cells. CellTox Green Cytotoxicity Assay is a nonlytic, homogeneous, biofluorescent method to measure cytotoxicity in cell culture after experimental manipulation. The assay system uses a proprietary asymmetric cyanine dye that is excluded from viable cells but preferentially stains the dead cell's DNA. […] Viable cells produce no appreciable increases in fluorescence. Therefore, the fluorescence signal produced by the binding interaction with dead cell DNA is proportional to cytotoxicity.
The mixture of Hek293 cell suspension and reagents were dispensed at 600cells/6 ul/well in 1536-well tissue culture treated black solid bottom plates using a Multidrop dispenser. After the assay plates were incubated at a 37 C/5% CO2 incubator for 5 hours, 23 nL of compounds dissolved in DMSO, positive and negative controls was transferred to the assay plate by a pintool work station. The plates were incubated at 37 C for 40 hours. The fluorescence intensity were measured at 0h, 8h, 16h, 24h, 32h and 40h time points using ViewLux plate reader during compound treatment.
In the case of `NC(=O)c1nc(-c2cccc(-c3cc(F)ccc3OCC(F)(F)C(F)(F)F)c2)n[nH]1`, the “activity change” value is reported as 28.2%. In the case of `CCCCN(C)C`, the “activity change” value is reported as 12.9%. In the case of `CNC(=S)NN`, the “activity change” value is reported as 3.93%. In the case of `CC(COC(=O)c1ccccc1)OC(=O)c1ccccc1` (stereo not given), the “activity change” value is reported as 2.15%. With `C[Si](C)(C)Cl` the “activity change” value was -7.53%. For `CCCCCCCC/C=C\CCCCCCCC(=O)N(C)CC(=O)O`, the Potency was 34.7 µM (active). With `CCc1c(C(=O)O)c(=O)cnn1-c1ccc(Cl)cc1` the “activity change” value was -5.12%. With `C=CC(C)C#N` (stereo not given) the “activity change” value was -8.33%. With `OCCN1CN(CCO)CN(CCO)C1` the “activity change” value was 2.73%. In the case of `CCNc1nc(NC(C)CC)nc(OC)n1` (stereo not given), the “activity change” value is reported as -0.688%. With `COc1ccccc1OCCNCC(O)COc1cccc2[nH]c3ccccc3c12` (stereo not given) the “activity change” value was 14.7% [at 35.3 µM, stronger effect = higher value]. With `Oc1ccc(-c2ccc(O)cc2)cc1` the “activity change” value was -4.64%. With `CN1CCN(C2Cc3ccccc3Sc3ccc(Cl)cc32)CC1` (stereo not given) the Potency was 21.3 µM (active). With `N[C@@H](CSSC[C@H](N)C(=O)O)C(=O)O` the activity change was 7.29% [at 0.29 µM, stronger effect = higher value]. In the case of `CCN(CC)CCOC(=O)C1(C2CCCCC2)CCCCC1`, the Potency is reported as 23.9 µM (active). In the case of `Cc1ccc(-n2[nH]c(C)c(N=Nc3cccc(-c4cccc(C(=O)O)c4)c3O)c2=O)cc1C`, the “activity change” value is reported as -0.584% [at 35.3 µM, stronger effect = higher value]. For `COc1ccc(C#N)cc1`, the “activity change” value was -6.86%. In the case of `CCCCCCCOC(=O)c1ccccc1C(=O)OCCCCCCC`, the “activity change” value is reported as -2.01%. With `Clc1ccc(C(Cn2ccnc2)OCc2ccsc2Cl)c(Cl)c1` (stereo not given) the “activity change” value was 28.4% [at 35.3 µM, stronger effect = higher value]. In the case of `CC1=CP(=O)(c2ccccc2)CC1` (stereo not given), the “activity change” value is reported as -18.7%. In the case of `CCCCCCCCCCCCCc1ccccc1`, the “activity change” value is reported as -5.48% [at 35.3 µM, stronger effect = higher value]. In the case of `CC(C)(C)c1n[nH]c(=O)n(N)c1=O`, the “activity change” value is reported as -0.262%. In the case of `O=C(O)CCCCCCC(=O)O`, the “activity change” value is reported as 12.1%. With `CCCC(C)CCC(C)=O` (stereo not given) the “activity change” value was 6.3%. In the case of `C[C@]12CC[C@H]3C(=CCc4cc(O)ccc43)[C@@H]1CCC2=O`, the “activity change” value is reported as -5.36%. In the case of `CCO[Si](C)(C)OCC`, the “activity change” value is reported as 2.14%. With `CCOC(=O)COc1ccc(C)cc1` the “activity change” value was -0.707%. With `C/C=C/CO` the “activity change” value was -0.33%. In the case of `CC(=O)C=O`, the “activity change” value is reported as 8.12%. With `CCc1c(Br)c(Br)c(Br)c(Br)c1Br` the “activity change” value was -2.37%. In the case of `COc1cccc(CCc2ccccc2OCC(CN(C)C)OC(=O)CCC(=O)O)c1` (stereo not given), the “activity change” value is reported as 13.9% [at 35.3 µM, stronger effect = higher value]. For `CCC1(c2cnc[nH]2)Cc2ccccc2C1`, the “activity change” value was 1.73% [at 35.3 µM, stronger effect = higher value]. With `CC1=C(/C=C/C(C)=C/C=C/C(C)=C/C(=O)Nc2ccc(O)cc2)C(C)(C)CCC1` the Potency was “inactive”. With `CC(C)(C)CC(C)(C)c1ccccc1O` the Potency was 39.1 µM (active). With `CO[Si](CCCNCCNCCN)(OC)OC` the “activity change” value was 3.36%. With `CCc1cccc(CC)c1N(COC)C(=O)CS(=O)(=O)O` the “activity change” value was -7.83%. For `COc1ccccc1C=O`, the “activity change” value was 20%. In the case of `O=C1c2c(O)ccc(O)c2C(=O)c2c(NCCNCCO)ccc(NCCNCCO)c21`, the “activity change” value is reported as -55.2% [at 35.3 µM, stronger effect = higher value]. For `Cc1ccc(CCn2c3c(c4cc(Cl)ccc42)CN(C)CC3)cn1`, the “activity change” value was 4.31% [at 35.3 µM, stronger effect = higher value]. With `CCC(C)C(=O)OC` (stereo not given) the “activity change” value was -8.8%.
